Activity calls are given as the source filed them. Unless noted, no rule for the calls is given here.
Columns and labels:
[1] = system: Wnt5a (protein binding on small-molecule microarray); test: small molecules binding Wnt5a protein – biophysical, small-molecule microarray, 635/667 nm fluorescence, primary screen (AID 1142); conditions: 635 nm fluorescence, higher = more signal;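 also: fluorescence read at 667 nm with signal to noise per printed feature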
[2] = ATP-based viability of Huh7 replicon cells – cell-based, CellTiter-Glo luminescence, basal, 48 h, cytotoxicity control for HCV replication inhibitor project, primary screen (AID 1143); conditions: higher = more signal, called active from +8 up or from −8 down;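 also: Huh7 hepatoma cells carrying a hepatitis C replication reporter with no stimulus; test concentration not given here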
[3] = Pseudomonas biofilm growth suppression – PAO1 strain, BacTiter-Glo luminescence, LB-PBS, primary screen (AID 1144); conditions: P. aeruginosa PAO1 biofilm, 12 h, higher = more signal
[4] = basal CRE-LacZ reporter activity in PC12 – cell-based, unstimulated, primary screen (AID 1145); conditions: no forskolin, luminescence, 4.5 h, higher = more signal, called active from +8 up or from −8 down
[5] = forskolin-driven CRE-LacZ activity in PC12 – cell-based, CRE-LacZ reporter, forskolin-stimulated, primary screen (AID 1146); conditions: luminescence, 4.5 h, higher = more signal, called active from +8 up or from −8 down;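 also: PC12 cells with 6xCRE LacZ reporter stimulated by forskolin 10 µM; beta-galactosidase reporter signal reflecting CREB driven transcription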
[6] = target: Streptavidin (Streptomyces avidinii) (UniProt P22629); test: compounds binding control protein streptavidin – biophysical, small-molecule microarray, 635/667 nm fluorescence, artefact control for SMM compound annotation, primary screen (AID 1147); conditions: higher = more signal;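 also: signal reflects streptavidin binding to arrayed compounds as a control protein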
Chain of Streptavidin (Streptomyces avidinii) (P22629 whole entry, looked up): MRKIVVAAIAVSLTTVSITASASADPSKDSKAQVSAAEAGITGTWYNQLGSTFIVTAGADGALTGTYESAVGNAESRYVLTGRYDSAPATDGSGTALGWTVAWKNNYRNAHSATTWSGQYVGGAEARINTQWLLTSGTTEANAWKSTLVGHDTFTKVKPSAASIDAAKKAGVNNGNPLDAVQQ

[7] = probe aInhba binding on compound microarray – biochemical, small-molecule microarray, 635/667 nm fluorescence, primary screen (AID 1148); conditions: higher = more signal;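 also: score merges 667nm spot fluorescence with signal-to-noise for antibody binding to printed compounds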
[8] = target: Torsin-1A (Homo sapiens) (UniProt O14656); test: TOR1A wild-type binding on microarray – cell lysate, small-molecule microarray, lysate, 635/667 nm, primary screen (AID 1149); conditions: COS7 hTOR1A-WT lysate, 635 nm fluorescence, higher = more signal
Chain of Torsin-1A (Homo sapiens) (O14656 whole entry, looked up): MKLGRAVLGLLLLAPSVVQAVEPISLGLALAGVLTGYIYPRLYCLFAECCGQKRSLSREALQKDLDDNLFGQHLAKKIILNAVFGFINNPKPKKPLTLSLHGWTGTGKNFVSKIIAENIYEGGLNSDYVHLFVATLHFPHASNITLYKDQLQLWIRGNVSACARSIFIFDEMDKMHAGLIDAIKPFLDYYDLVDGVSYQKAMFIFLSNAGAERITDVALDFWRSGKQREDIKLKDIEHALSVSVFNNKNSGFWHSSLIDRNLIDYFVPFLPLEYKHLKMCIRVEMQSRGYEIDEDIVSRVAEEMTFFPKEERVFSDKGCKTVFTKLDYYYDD

[9] = target: Torsin-1A (Homo sapiens) (UniProt O14656); test: torsin A mutant lysate binding on microarrays – cell lysate, small-molecule microarray, COS7 lysate, 635/667 nm fluorescence, primary screen (AID 1150); conditions: COS7 hTOR1A mutant lysate, 635 nm fluorescence, higher = more signal;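 also: score pools 667 nm emission and signal to noise measuring lysate protein binding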
[10] = system: Sonic hedgehog protein (Shh); test: Sonic hedgehog microarray binding compounds – biochemical, small-molecule microarray, 635/667 nm fluorescence, primary screen (AID 1151); conditions: 635 nm fluorescence, higher = more signal;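 also: Shh protein binding to compounds spotted on small-molecule microarray slides; score combines spot fluorescence intensity with signal-to-noise across triplicate slides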
[11] = optical density shifts of acrAB sulA E. coli – strain DRC41, OD650, 48 h, E. coli filamentation inducer project, primary screen (AID 1152); conditions: higher = more signal, called active from +8 up or from −8 down;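 also: E. coli MC1000 strain DRC41 lacking acrAB efflux pump and sulA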
[12] = probe aLefty1 binding on compound microarray – biochemical, small-molecule microarray, 635/667 nm fluorescence, primary screen (AID 1153); conditions: higher = more signal;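 also: score merges spot fluorescence with signal-to-noise ratio from the scanned slide images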
[13] = plasmodial surface anion channel blockers, osmotic lysis – cell-based, P. falciparum Indochina, OD700, 1 h, primary screen (AID 1154); conditions: P. falciparum Indochina infected RBC osmotic lysis, higher = more signal, called active from +8 up or from −8 down
[14] = plasmodial surface anion channel blockers, osmotic lysis – cell-based, P. falciparum Indochina, OD700, 2 h, primary screen (AID 1155);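 also: lysis reports solute entry through the parasite surface anion channel PSAC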; conditions: P. falciparum Indochina infected erythrocytes, higher = more signal, called active from +8 up or from −8 down
[15] = changes in parasitized red cell lysis, either direction – P. falciparum Indochina, OD700, 3 h, PSAC antagonist project, primary screen (AID 1156); conditions: P. falciparum-infected erythrocytes, osmotic lysis, higher = more signal, called active from +8 up or from −8 down
[16] = plasmodial surface anion channel blockers, osmotic lysis – cell-based, P. falciparum Indochina, OD700, 18 h, primary screen (AID 1157); conditions: P. falciparum Indochina infected erythrocytes, osmotic lysis OD700, 18 h; higher = more signal, called active from +8 up or from −8 down
[17] = S6 kinase pathway phospho-S6 level changes – cell-based, A549, cytoblot, luminescence, serum-stimulated, primary screen (AID 1158); conditions: 5 h, higher = more signal;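 also: serum-stimulated A549 lung adenocarcinoma cells; signal is phosphorylated S6 detected by cytoblot immunostaining with HRP secondary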
[18] = target: NADPH oxidase 2 (Homo sapiens) (UniProt P04839); test: compounds shifting NOX2 Amplex Red fluorescence – cell-based, HEK293-NOX2, PMA-stimulated, NOX inhibitor project, primary screen (AID 1159); conditions: 45 min, higher = more signal, called active from +8 up or from −8 down; also: test concentration not given here
Chain of NADPH oxidase 2 (Homo sapiens) (P04839 whole entry, looked up): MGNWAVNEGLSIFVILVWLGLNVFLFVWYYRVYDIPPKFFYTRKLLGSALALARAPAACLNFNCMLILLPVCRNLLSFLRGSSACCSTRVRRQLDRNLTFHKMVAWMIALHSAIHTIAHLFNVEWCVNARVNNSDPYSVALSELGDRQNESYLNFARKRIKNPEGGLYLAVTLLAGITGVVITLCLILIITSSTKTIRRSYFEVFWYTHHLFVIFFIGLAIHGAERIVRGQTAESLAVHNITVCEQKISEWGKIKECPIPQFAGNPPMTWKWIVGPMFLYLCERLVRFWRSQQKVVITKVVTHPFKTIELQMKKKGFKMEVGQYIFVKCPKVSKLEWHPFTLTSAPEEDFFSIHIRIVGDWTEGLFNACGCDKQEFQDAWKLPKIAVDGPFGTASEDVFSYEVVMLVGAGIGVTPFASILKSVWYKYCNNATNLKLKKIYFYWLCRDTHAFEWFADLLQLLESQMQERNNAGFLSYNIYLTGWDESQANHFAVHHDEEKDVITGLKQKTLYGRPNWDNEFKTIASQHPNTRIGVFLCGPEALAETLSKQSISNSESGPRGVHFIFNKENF

[19] = target: NADPH oxidase 4 (Homo sapiens) (UniProt Q9NPH5); test: compounds shifting NOX4 Amplex Red fluorescence – cell-based, HEK293-NOX4, tetracycline-induced, NOX inhibitor project, primary screen (AID 1160); conditions: HEK293-NOX4, Amplex Red H2O2 fluorescence, 45 min; higher = more signal, called active from +8 up or from −8 down
Chain of NADPH oxidase 4 (Homo sapiens) (Q9NPH5 whole entry, looked up): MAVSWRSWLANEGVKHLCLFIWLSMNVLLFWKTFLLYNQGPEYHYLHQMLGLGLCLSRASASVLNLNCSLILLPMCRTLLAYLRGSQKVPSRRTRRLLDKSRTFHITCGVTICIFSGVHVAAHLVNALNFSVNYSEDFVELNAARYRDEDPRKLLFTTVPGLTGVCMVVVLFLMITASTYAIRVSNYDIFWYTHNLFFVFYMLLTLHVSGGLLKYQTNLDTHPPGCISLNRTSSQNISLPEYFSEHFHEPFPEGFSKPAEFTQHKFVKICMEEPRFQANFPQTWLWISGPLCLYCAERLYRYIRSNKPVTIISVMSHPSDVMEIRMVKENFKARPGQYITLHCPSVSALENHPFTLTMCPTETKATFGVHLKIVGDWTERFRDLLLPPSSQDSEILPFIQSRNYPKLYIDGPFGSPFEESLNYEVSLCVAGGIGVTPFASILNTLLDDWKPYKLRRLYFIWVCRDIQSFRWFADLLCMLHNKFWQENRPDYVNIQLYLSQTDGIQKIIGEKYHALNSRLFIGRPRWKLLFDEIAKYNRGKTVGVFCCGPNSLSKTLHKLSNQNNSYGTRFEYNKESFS

[20] = target: NADPH oxidase 5 (Homo sapiens) (UniProt Q96PH1); test: compounds shifting NOX5 Amplex Red fluorescence – cell-based, HEK293-NOX5, NOX inhibitor project, primary screen (AID 1161); conditions: HEK293-NOX5, ionomycin, 45 min, higher = more signal
Chain of NADPH oxidase 5 (Homo sapiens) (Q96PH1 whole entry, looked up): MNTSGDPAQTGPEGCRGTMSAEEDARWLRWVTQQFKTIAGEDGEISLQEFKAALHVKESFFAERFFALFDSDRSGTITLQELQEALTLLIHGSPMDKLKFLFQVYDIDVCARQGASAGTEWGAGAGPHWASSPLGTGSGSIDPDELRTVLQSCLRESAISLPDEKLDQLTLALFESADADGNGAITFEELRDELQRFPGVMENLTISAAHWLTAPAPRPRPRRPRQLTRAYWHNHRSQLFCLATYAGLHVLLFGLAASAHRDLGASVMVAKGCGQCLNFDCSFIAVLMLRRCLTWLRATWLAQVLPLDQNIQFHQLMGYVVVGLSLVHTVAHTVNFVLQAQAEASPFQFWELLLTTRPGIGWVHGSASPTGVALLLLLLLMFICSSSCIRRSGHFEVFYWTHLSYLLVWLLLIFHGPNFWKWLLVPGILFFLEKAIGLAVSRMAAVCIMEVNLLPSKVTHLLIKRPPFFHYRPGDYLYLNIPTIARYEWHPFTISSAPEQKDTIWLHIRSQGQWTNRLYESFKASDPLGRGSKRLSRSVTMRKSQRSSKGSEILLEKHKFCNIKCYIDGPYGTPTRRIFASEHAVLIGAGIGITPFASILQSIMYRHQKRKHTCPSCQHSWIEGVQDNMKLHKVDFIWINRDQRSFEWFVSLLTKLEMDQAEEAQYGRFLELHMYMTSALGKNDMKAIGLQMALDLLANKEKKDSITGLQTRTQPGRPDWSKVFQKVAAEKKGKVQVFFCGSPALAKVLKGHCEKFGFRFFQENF

SMILES | composite z-score [1] | z-score [2] | z-score [3] | z-score [4] | z-score [5] | composite z-score [6] | composite z-score [7] | composite z-score [8] | composite z-score [9] | composite z-score [10] | z-score [11] | composite z-score [12] | z-score [13] | z-score [14] | z-score [15] | z-score [16] | z-score [17] | z-score [18] | z-score [19] | z-score [20]
C=C[C@@H](COC(C)=O)NS(=O)(=O)c1ccc(Br)cc1 | -0.0143 | -2.37 (inactive) | -0.446 (inactive) | 0.904 (inactive) | 0.344 (inactive) | 0.0981 | -0.0589 | 0.825 | 0.357 | -0.0658 | 0.032 (inactive) | -0.0464 | -0.0045 (inactive) | -0.446 (inactive) | -0.123 (inactive) | 0.0804 (inactive) | -0.0771 | -0.34 (inactive) | -0.487 (inactive) | -0.833
O=C1OCC=C[C@H]2OC34C=CCN(Cn5nnc6ccccc65)C(=O)[C@H]3N(CCCCCCO)C(=O)[C@@H]4[C@@H]12 (stereo not given in full) | -0.277 | 0.205 (inactive) | 1.16 (inactive) | 0.0484 (inactive) | -0.116 (inactive) | -0.701 | 0.111 | -0.494 | -0.416 | -0.104 | -0.169 (inactive) | 0.32 | 1.99 (inactive) | 0.89 (inactive) | 1.15 (inactive) | 0.648 (inactive) | -0.394 | 1.77 (inactive) | -0.17 (inactive) | 2.24
CC(C)c1ccc(NN2C(C(O)c3ccco3)C=CC3C(=O)N(c4ccccc4)C(=O)C32)cc1 (stereo not given) | 0.445 | -0.604 (inactive) | -0.688 (inactive) | 0.622 (inactive) | -0.554 (inactive) | 1.47 | 0.271 | 0.185 | 0.445 | 0.794 | -0.302 (inactive) | 0.409 | 6.96 (inactive) | 1.93 (inactive) | 0.626 (inactive) | 1.29 (inactive) | -0.694 | -1.67 (inactive) | -1.95 (inactive) | -1.88
CC(C)(C)N1CC=CC23O[C@@H]4C=CCOC(=O)[C@@H]4[C@H]2C(=O)N(CCCO)[C@@H]3C1=O (stereo not given in full) | -0.56 | -1.97 (inactive) | 0.0204 (inactive) | 0.321 (inactive) | 0.0029 (inactive) | -1.48 | -0.317 | 0.213 | -0.0267 | -0.471 | 0.799 (inactive) | -0.429 | -0.103 (inactive) | -0.831 (inactive) | 0.858 (inactive) | -1.53 (inactive) | 0.364 | -0.693 (inactive) | -0.00336 (inactive) | -1.09
CC(C)CN1C(=O)[C@@]2(Cc3ccccc31)c1ccccc1C(=O)N(Cc1ccccc1C(F)(F)F)[C@H]2c1ccc(CO)cc1 | -0.331 | -2.54 (inactive) | -1.53 (inactive) | 0.0655 (inactive) | -0.416 (inactive) | -0.0961 | -0.182 | -2.38 | -0.727 | -0.875 | 1.14 (inactive) | -0.345 | 0.21 (inactive) | -0.419 (inactive) | -0.495 (inactive) | -0.48 (inactive) | 2.04 | 0.0489 (inactive) | 0.771 (inactive) | 1.34
C=CCNC(=O)[C@@H]1[C@H]2C(=O)O[C@H](c3ccccc3)[C@H](c3ccccc3)N2[C@H](c2ccccc2OCCO)[C@@]12C(=O)N(C(=O)OCCOC)c1ccc(C#CC3=CCCCC3)cc12 | 0.18 | -4.3 (inactive) | -0.348 (inactive) | 0.0614 (inactive) | -1.49 (inactive) | 0.497 | -0.146 | 0.458 | 0.669 | 0.634 | 0.889 (inactive) | -0.0075 | 2.66 (inactive) | 0.741 (inactive) | 0.123 (inactive) | 0.906 (inactive) | 0.325 | 1.54 (inactive) | 1.44 (inactive) | 1.32
